This is a sample that favours compounds with a hit; in the whole collection about 2.2% have one here.
FMDV inh – antivirals against foot and mouth disease virus; 410,000 compounds, 1.2% hits; FMDV antiviral cell-based qHTS; AID 1159524; Potency, µM (highest dose often 57.9 µM), actives largely listed as inhibitors; calls by dose curve; tested in HEK293T cells; also: read-out not given here; nearly all actives have a fitted effect of over 45% in size
VACV Venus inh – inhibitors of vaccinia virus (Venus reporter). AID 720580. 330,000 compounds, 0.46% hits. Potency, µM (series often up to 36.5 µM), actives largely listed as inhibitors. Vaccinia virus Venus reporter expression, fluorescence; calls by dose curve; tested in A549 cells; also: nearly all actives have a fitted effect of over 30% in size
VACV mCherry inh – vaccinia inhibition (mCherry reporter) | Potency, µM (doses to about 36.5 µM), hits mostly inhibitors | Vaccinia virus mCherry reporter infection, fluorescence | 310,000 compounds, 0.63% hits | AID 720579; calls by dose curve; tested in A549 cells; also: nearly all actives have a fitted effect of over 35% in size
Giardia FBPA inh-1 – inhibitors of Giardia lamblia fructose-1,6-bisphosphate aldolase; A8B2U2; purified Giardia FBPA; Potency, µM (highest dose often 59.6 µM), most hits filed as inhibitors; 290,000 compounds, 0.71% hits; also: nearly all actives have a fitted effect of over 55% in size
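40 nM FBPA preincubated 10 min at RT with compound (up to 57.5 uM final), then substrate plus GAPDH/TPI/NAD/arsenate coupling and diaphorase/resazurin added. Fluorescence read after 20 min at RT, 525/598 nm.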
Giardia growth – blocks growth of Giardia lamblia trophozoites; shares compounds with Giardia FBPA inh-1; 1,500 compounds, 5% hits; Giardia lamblia trophozoite growth inhibition; Potency, µM (top dose mostly 57.5 µM), hits mostly inhibitors;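 also: trophozoites exposed to compound for 48 h at 37 °C; nearly all actives have a fitted effect of over 70% in size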
Mammalian tox – mammalian cytotoxicity of Giardia aldolase inhibitor hits; 1,500 compounds, 4% hits; mammalian cell viability counter-screen, qHTS; shares compounds with Giardia FBPA inh-1; Potency, µM (doses to about 57.5 µM), usual class: inhibitors;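 also: Chinese hamster ovary cells used as mammalian cytotoxicity surrogate; viability measured as cellular ATP by luminescence; compound exposure lasted 48 h before reading; nearly all actives have a fitted effect of over 60% in size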
Giardia FBPA inh-2 – confirmation of Giardia fructose-bisphosphate aldolase inhibitors. shares compounds with Giardia FBPA inh-1. purified Giardia aldolase enzyme activity, qHTS. Potency, µM (doses to about 57.5 µM), usual class: inhibitors. 1,500 compounds, 5% hits; also: nearly all actives have a fitted effect of over 45% in size
Rabbit aldolase – selectivity test for Giardia aldolase inhibitors: rabbit aldolase. shares compounds with Giardia FBPA inh-1. Rabbit muscle FBPA enzyme inhibition, selectivity counter-screen. Potency, µM (series often up to 57.5 µM), most hits filed as inhibitors. 1,500 compounds, 4% hits. AID 2794; also: nearly all actives have a fitted effect of over 60% in size
Target sequence (P00883 whole entry, looked up): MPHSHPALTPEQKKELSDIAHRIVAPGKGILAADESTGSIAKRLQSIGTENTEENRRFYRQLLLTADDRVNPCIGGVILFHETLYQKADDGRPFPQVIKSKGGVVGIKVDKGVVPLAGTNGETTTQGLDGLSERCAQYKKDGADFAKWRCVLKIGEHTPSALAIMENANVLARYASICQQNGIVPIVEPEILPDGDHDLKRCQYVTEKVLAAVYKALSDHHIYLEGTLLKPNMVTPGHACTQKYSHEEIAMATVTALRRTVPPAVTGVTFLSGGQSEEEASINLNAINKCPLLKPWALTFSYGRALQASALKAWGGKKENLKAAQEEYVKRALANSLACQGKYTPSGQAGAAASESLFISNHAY
GAPDH counter – GAPDH inhibition flagged for Giardia aldolase hits. Potency, µM (highest dose often 57.5 µM), most hits filed as inhibitors. 1,500 compounds, 6% hits. shares compounds with Giardia FBPA inh-1. AID 2795. GAPDH coupling enzyme counterscreen, biochemical, qHTS; also: nearly all actives have a fitted effect of over 55% in size
A number is an active result; n = inactive; u = inconclusive; x = no result shown; [ ] = another dose, or the depositor's remark. Unless noted, calls follow the shape of the dose curve; as a rule, active = well fitted curve in the direction sought with a large enough effect; inconclusive = small, poorly fitted or top-dose-only effect, or another doubt; inactive = no such curve, though single readings can be large; an effect the other way counts as inactive or inconclusive.

SMILES | FMDV inh | VACV Venus inh | VACV mCherry inh | Giardia FBPA inh-1 | Giardia growth | Mammalian tox | Giardia FBPA inh-2 | Rabbit aldolase | GAPDH counter
CC(C)CSc1nnc(CNC(=O)c2ccccn2)n1C | n | n | n | x | x | x | x | x | x
O=C(NC(=S)Nn1cnnc1)c1ccc(F)cc1Cl | n | n | n | 14.1µM | n | n | n | n | n
COc1ccc2c(c1)C(=O)[C@@H](OC(=O)NCCc1ccc(OC)c(OC)c1)[C@H](c1ccc(OC)c(Br)c1)O2 | x | x | x | n | x | x | x | x | x
COc1cc(OC)c(OC)cc1/C=C/c1nc2cc3ccccc3cc2c(=O)n1-c1ccc(F)cc1F | u | u | n | x | x | x | x | x | x
Cc1ccc(NC(=O)CSc2nc3nc(C)c(Br)cc3[nH]2)cc1F | n | x | x | 18µM | u | n | n | n | n
COc1ccc(-c2ccc3c(c2)S(=O)(=O)c2cccc(C(=O)NCc4ccccc4Cl)c2C3=O)cc1OC | n | n | n | x | x | x | x | x | x
COCC(=O)Nc1cc(C(=O)N2CCCCC2c2nccn2C)cc2nc(-c3ccccc3)n(C)c12 (configuration not stated) | n | n | n | x | x | x | x | x | x
CC(=O)Nc1cccc(C(=O)OCC(=O)NC(=O)C2CCCCC2)c1 | x | n | n | x | x | x | x | x | x
NS(=O)(=O)c1cccc(NC(=S)NC(=O)c2cccc([N+](=O)[O-])c2)c1 | n | n | n | 17.7µM | n[10.4 µM] | n | n | n | n
COc1ccc(C2C=C3CNS(=O)(=O)C3CC2OC(=O)c2ccc(C(F)(F)F)cc2)cc1 (configuration not stated) | x | x | x | n | x | x | x | x | x
COCC(=O)Nc1cc(C(=O)N2CCCC(C(C)=O)C2)cc2nc(-c3ccccc3)n(C)c12 (configuration not stated) | n | n | n | x | x | x | x | x | x
CCC(C)N1C(=O)/C(=C/c2ccc3c(c2)CCN3CCCCl)C(=O)NC1=S (configuration not stated) | 31.6µM | n | n | 11.2µM | n[10.4 µM] | n | u | n | n
Cc1nc(NCc2ccccc2)c2nc(-c3ccccc3)n(CCN3CCCC3)c2n1 | x | x | x | n | x | x | x | x | x
CCc1nc2ccccc2c(C(=O)OCC(=O)NCc2ccco2)c1C | n | n | n | n | x | x | x | x | x
C[n+]1cccc2c(Br)ccc([O-])c21 | n | n | n | 0.177µM | 20µM | n | 3.98µM | 12.6µM | 4.47µM
NNc1ccc(Cl)nn1 | n | n | n | 19.9µM | n | n | n | n | n
COc1cccc(C(=O)NC(C)c2nnc3n2CCN(CC=C(C)C)CC3)c1 (configuration not stated) | n | n | n | x | x | x | x | x | x
O=C1C=C(Nc2ccccc2)C(=O)c2ccccc21 | n | u | n | u | x | x | x | x | x
COc1ccc(CN2CCCC(n3cc(C(=O)N4CCCCC4)nn3)C2)cc1OC (configuration not stated) | n | n | n | x | x | x | x | x | x
CCCCC(=O)N/N=C/c1c(O)n(-c2cccc3ccccc23)c(=O)[nH]c1=O | n | x | x | 16µM | n | n | n | n | n
O=C(Nc1sc2c(c1C(=O)O)CCC2)c1ccc(F)cc1 | n | n | u | 14µM | u | n | n | u | u
CCOc1cc(S(=O)(=O)N(CC)CC)ccc1F | n | x | x | n | x | x | x | x | x
CC(/C=N/n1c(-c2cc(C)[nH]n2)n[nH]c1=S)=C\c1ccco1 | n | n | n | 2.51µM | n | n | u | n | n
COc1cccc(C(=O)NC(=S)Nc2ccccc2N2CCCCC2)c1 | u | x | x | 15.8µM | u | n | n | n | n
COc1cccc(CNc2ncnc3sc(C(=O)N4CCOCC4)c(C)c23)c1OC | n | n | n | x | x | x | x | x | x
SMILES | FMDV inh | VACV Venus inh | VACV mCherry inh | Giardia FBPA inh-1 | Giardia growth | Mammalian tox | Giardia FBPA inh-2 | Rabbit aldolase | GAPDH counter
CCC(C)N(C)C1CCN(C(=S)Nc2cccc(SC)c2)CC1 (configuration not stated) | n | n | n | 10µM | n | n | n | n | n
COc1ccc2nc(NC(=S)NC(=O)c3ccco3)sc2c1 | n | n | n | u | x | x | x | x | x
c1ccc(-c2n[nH]c(-c3ccccn3)n2)nc1 | n | n | n | 3.15µM | n | n | n | n | n
O=C(NC(=S)N1CCCCC1)c1csc([N+](=O)[O-])c1 | n | n | n | 12.6µM | 1µM | n | n | n | n
CN1CCN(C(=S)NC(=O)c2cccc([N+](=O)[O-])c2)CC1 | n | x | x | 1.78µM | n | n | n | n | n
O=C(N/N=C/c1ccccn1)c1ccco1 | n | x | x | 19.9µM | n | n | n | n | n
